Most compounds without a hit are left out; they make up all but 5% or so of the library.
AI-2 QS modul = Vibrio harveyi AI-2 quorum sensing modulators, primary screen, JMH597 strain, luminescence/OD600 ratio; activity change, % at 7.5 µM; Vibrio harveyi JMH597 AI-2 luminescence/OD600 ratio, 9 h; active compounds read low; strain lacks LuxN and CqsS sensors; 0 = neutral-control median; hit rate 0.4% among 300,000; AID 2094, 2009; in the data active = activity change below about -75%, passing the limit was not always enough;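 also: luminescence divided by OD600 gain over 9 h not by final OD600 alone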
PREPL inhibitor = PREPL enzyme inhibitors, primary screen, biochemical, fluorescence polarization; Prolyl endopeptidase-like (Homo sapiens), Q4J6C6; recombinant PREPL, fluorescence polarization activity-based probe; inhibition, % at 5.96 µM; hit rate 0.68% among 320,000; AID 2751, 2010; in the data active = inhibition above about 43%;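 also: 0% = enzyme with DMSO and 100% = wells lacking enzyme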
CHT allo act = CHT positive allosteric modulators, primary screen, cell-based, membrane potential dye, choline EC20 | CHT-expressing cells; active compounds read high; LV-AA mutant CHT in HEK293 cells | High affinity choline transporter 1 (Homo sapiens), Q9GZV3 | B-score at 10 µM | AID 488977, 2010 | hit rate 0.49% among 310,000;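 active = initial fluorescence not abnormally high and integrated response B-score, plate-corrected, over 3 SD above library mean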
CHT block = inhibitors of human choline transporter CHT; CHT-expressing cells, membrane potential dye, choline response; active compounds read low; B-score at 10 µM; hit rate 0.86% among 310,000; AID 488975, 2010;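 active = B-score over 3 SD under the library average, and starting fluorescence ratio not unusually high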;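 also: choline stimulus applied at its EC90 after an EC20 pre-addition; B-score computed on integrated fluorescence ratio after choline addition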
ALR inh = inhibitors of human ALR sulfhydryl oxidase, primary screen, biochemical, H2O2 detection, HRP-luminol luminescence, single point. FAD-linked sulfhydryl oxidase ALR (Homo sapiens), P55789. purified ALR, DTT oxidation. inhibition, % (concentration not given with the values). hit rate 3.8% among 290,000. AID 485317, 2010;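 active = mean replicate inhibition above about 79%, with every replicate also reaching it, limit read from the data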
Target sequence (P55789 whole entry, looked up): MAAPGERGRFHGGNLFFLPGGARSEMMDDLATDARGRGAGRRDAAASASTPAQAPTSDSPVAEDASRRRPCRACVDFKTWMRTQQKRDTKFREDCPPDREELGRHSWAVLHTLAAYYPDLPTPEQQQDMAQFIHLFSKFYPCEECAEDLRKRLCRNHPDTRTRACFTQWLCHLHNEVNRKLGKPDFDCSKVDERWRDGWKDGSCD
An asterisk follows results filed as active; i = inactive; u = inconclusive; x = not tested or not shown.

SMILES	AI-2 QS modul	PREPL inhibitor	CHT allo act	CHT block	ALR inh
c1ccc(Nc2nc(NCC3CCCO3)c3ccccc3n2)cc1 (stereo not given)	14	9	i	i	-1
C[C@@]1([C@@H](NC(=O)c2cccs2)c2ccc(-c3ccccc3)cc2)C[C@H]1C1CCCCC1	5	-1	i	i	-1
COc1ccc(NCc2cc(=O)[nH]c3ccccc23)cc1	-22	x	i	i	99*
COc1cc(/C=C/C(=O)OCC(=O)NCCC2=CCCCC2)ccc1O	12	23	i	i	99*
Nc1c(N(CCC2=CCCCC2)C(=O)CCCOc2ccccc2)c(=O)[nH]c(=O)n1Cc1ccccc1	11	0	i	i	-5
CC(C)Cn1c(SC(C)C(=O)NCC2CCCO2)nc2ccc(Cl)cc2c1=O (stereo not given)	x	8	x	x	-5
Cc1c(NS(=O)(=O)c2ccc(N(C)C3CCCCC3)c([N+](=O)[O-])c2)c(=O)n(-c2ccccc2)n1C	19	28	i	i	-14
COc1cc(/C=C(\C#N)C(=O)c2c[nH]c3ccccc23)cc(OC)c1O	17	13	i	i	99*
Cc1cc(=O)[nH]c(SCC(=O)Nc2nc3ccccc3s2)n1	29	10	i	i	99*
O=C(Nc1ccccc1Cl)C1CC(=O)N(Cc2ccco2)C1 (stereo not given)	x	-4	x	x	1
O=[N+]([O-])c1ccccc1/C=C/C=N/n1c(-c2ccccc2F)n[nH]c1=S	10	-7	i	i	98*
O=C1Nc2ccccc2C1=O	9	-5	i	i	-5
Cn1c(SCC(=O)NC2CCS(=O)(=O)C2)nc2ccccc21 (stereo not given)	x	5	x	x	-5
CCOc1ccc(C(=O)NNC(=O)c2cc(S(=O)(=O)N3CCOCC3)ccc2Cl)cc1	x	12	x	x	x
CC(C)=C(NC(=O)c1ccccc1)C(=O)N/N=C/c1ccc(O)cc1	-4	-7	i	i	99*
COCCn1c(SCC(=O)Nc2cc(C)cc(C)c2)nnc1C(C)C	11	15	i	i	100*
CO[C@H]1C=CO[C@@]2(C)Oc3c(C)c(O)c4c(O)c(c5c(c4c3C2=O)NC2(CCN(CC(C)C)CC2)N=5)=NC(=O)C(C)=CC=C[C@H](C)[C@H](O)[C@@H](C)[C@@H](O)[C@@H](C)[C@H](OC(C)=O)[C@@H]1C	u	-2	i	i	x
CC1=CC(C)(C)N(C(=O)c2ccc(F)cc2)c2cc3c(cc21)OCO3	-1	6	i	i	98*
CCC1C/C(=C/c2ccco2)C(=O)/C(=C/c2ccco2)C1 (stereo not given)	x	3	i	i	97*
Cn1c(=O)c2[nH]c(-c3ccc(S(=O)(=O)O)cc3)nc2n(C)c1=O	14	-16	i	i	1
Cc1ccn2c(NC3CCCC3)c(-c3ccsc3)nc2c1	4	3	i	i	89*
CN(Cc1ccccc1)C(=O)COC(=O)COc1ccc(Cl)cc1	x	2	x	x	-13
Cc1cc2c(N3CCCCC3C)ncnc2s1 (stereo not given)	25	-4	i	i	97*
CC1(C(=O)O)CCC(C(=O)Nc2ccccc2O)C1(C)C (stereo not given)	32	1	i	i	86*
COc1cccc(-c2nc(CS(=O)CC(=O)NCCc3ccc(C)cc3)c(C)o2)c1 (stereo not given)	x	-5	i	i	14
SMILES	AI-2 QS modul	PREPL inhibitor	CHT allo act	CHT block	ALR inh
O=C(c1cc2c(s1)CCCC2)n1cccn1	29	68*	i	i	12
Cc1noc(C)c1CSCC(=O)Nc1cc(S(C)(=O)=O)ccc1Cl	14	-4	i	i	-52
COc1ccc(-n2nc(C)cc2Nc2ccccc2C(=O)O)cc1	26	4	i	i	99*
Cc1onc(-c2ccccc2)c1C(=O)N/N=C/c1cn(C)c2ccccc12	-2	8	i	i	1
CC1(c2ccc(OC(F)F)cc2)NC(=O)N(CC(=O)Nc2ccc(S(N)(=O)=O)cc2)C1=O (stereo not given)	-14	-3	i	i	x
COc1cccc(NC(=S)/C(=C(\[O-])c2ccc([N+](=O)[O-])cc2)[n+]2ccccc2)c1	7	2	i	i	99*
O=C(CSC1=NCCS1)Nc1ccccc1F	2	3	i	i	99*
COc1cc(C(=S)N2CCN(c3ccccc3Cl)CC2)cc(O)c1O	-1	26	i	i	99*
CCOC(=O)C1=C(C)NC(=O)NC1c1ccc(N(CC)CC)cc1 (stereo not given)	-2	1	i	i	98*
C#CCOCCOCCOCCNc1nc(N2CCN(C(=O)CCCCCCCCCCNC(=O)[C@H]([C@@H](C)CC)n3cc(CCCCN=C(N)N)nn3)CC2)nc(N2CCN(C(=O)CCCCCCCCCCNC(=O)[C@H](CCCN=C(N)N)n3cc(C[C@@H](C)CC)nn3)CC2)n1	x	69*	i	i	-20
CCN(CCCNC(=O)c1[nH]c(C)c(C(C)=O)c1C)c1cccc(C)c1	9	12	i	i	99*
CCn1c(SCC(=O)c2ccc(O)c(O)c2)nnc1-c1ccccc1OC	9	5	i	i	99*
COc1cc(/C=C/c2nc3ccccc3s2)cc(OC)c1O	17	15	i	i	95*
Cc1ccc(CN2CCN(/N=C/c3cc(Br)cc(Br)c3O)CC2)cc1	-5	24	i	i	-1
CCCCNc1c2c3c(cccc3n(C)c1=O)C(=O)c1ccccc1-2	8	38	i	i	-6
COc1ccc(C(=O)C[n+]2ccc(-c3nnc4n3CCC4)cc2)cc1	29	15	i	i	9
COc1ccc(NC2CC(=O)N(c3ccccc3)C2=O)cc1 (stereo not given)	-6	-6	i	i	x
O=C(CNS(=O)(=O)c1ccccc1)Nc1ccc(C(F)(F)F)cc1	-58	-4	i	i	-1
CCCN1CN(CCc2ccccc2)CNC1=S	20	9	i	i	-22
Cc1noc(C)c1CSCC(=O)NC1=NCCS1	15	-4	i	i	97*
Cc1c(N(C(=O)CNC(=O)c2ccccc2)C2(C(=O)NC3CCCCC3)CCCCC2)c(=O)n(-c2ccccc2)n1C	9	0	i	i	x
O=C(CNC(=O)c1cccc(Br)c1)N/N=C/c1ccc2c(c1)OCO2	-41	-9	i	i	x
O=C(c1cccc(C(F)(F)F)c1)C1CCCN(C(=O)c2cc(C3CC3)[nH]n2)C1 (stereo not given)	14	41	i	i	86*
O=C(NCc1ccc(Cl)cc1)c1ncn[nH]1	2	27	i	i	-7
COc1cc(/C=C2\SC(=S)N(N(C)c3ccccc3)C2=O)ccc1O	-7	-32	i	i	16
Cc1ccc(N2C(=O)CS(=O)C(c3ccccc3)C2=O)cc1C (stereo not given)	6	-8	i	i	98*

Screening results: PubChem, several laboratories
